Compound activity as filed in PubChem.
This is a sample that favours compounds with a hit; in the whole collection about 19% have one here.
IL-1B inflam inh = inflammasome signaling inhibition, IL-1 beta readout | 360,000 compounds, 4.7% hits | activity change, % at 57.5 µM | THP-1 LPS/ATP IL-1B secretion, AlphaLISA, 16 h; stronger effect = lower value | AID 743279; in the data active = activity change below about -50%; inconclusive = mostly about -30% to -49%
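Secreted IL-1B measured by AlphaLISA bead assay after 16 h compound exposure of THP-1 cells; compounds (final up to 57.5 uM) added 1 h before LPS (250 ng/mL) and ATP (1.25 mM) stimulation; lower signal means less secretion.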
TDP1 cell noCPT = qHTS for Inhibitors of human tyrosyl-DNA phosphodiesterase 1 (TDP1): qHTS in cells in absence of CPT; AID 686978, 2013; 420,000 compounds, 15% hits; DT40 Tdp1-/- hTDP1 cells, no CPT, ATP luminescence, 48 h; Potency, µM (top dose mostly 46.2 µM), for inactives: at the highest dose activity change, negative = growth inhibition, hits mostly inhibitors; also: potency is read from the fitted curve at half-maximal effect; nearly all actives have a fitted effect of over 55% in size
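DT40 Tdp1-/-;hTDP1 cells, no CPT (DMSO vehicle only), 400 cells/well; compounds pin-transferred; ≥48 hr, 37 °C; CellTiter-Glo 30 min RT dark, luminescence read.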
HT1080-NT tox = kills 2HG-producing HT-1080-NT fibrosarcoma cells; HT-1080-NT fibrosarcoma viability, CellTiter-Glo ATP luminescence, 48 h; Potency, µM (top dose mostly 46.1 µM), without a hit: at the top dose activity, negative = less viability, most hits filed as cytotoxic; 360,000 compounds, 1.6% hits; AID 686970;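 also: NT is the 2HG producing partner of a matched IDH1 knockdown line; potency is read from the fitted curve at half-maximal effect; 0% = DMSO-treated cells and -100% = media-only wells without cells; nearly all actives have a fitted effect of over 55% in size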
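Viability of the 2HG-overproducing fibrosarcoma line after 48 hours of compound exposure at 37 degrees C was determined by luminescence with CellTiter-Glo, and concentration-effect curves were then fitted and categorized.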
DT40 TDP1 CPT = DT40-hTDP1 cell growth loss with CPT | chicken DT40 Tdp1-/-;hTDP1 cells + 20 nM CPT, ATP luminescence, 48 h | Potency, µM (doses to about 46.2 µM), for the others: top-dose activity change, negative = growth inhibition, most hits filed as inhibitors | 420,000 compounds, 12% hits | AID 686979; also: potency is read from the fitted curve at half-maximal effect; nearly all actives have a fitted effect of over 55% in size
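Cell growth measured by CellTiter-Glo luminescence after a minimum 48 h, 37 C compound exposure with 20 nM CPT in Tdp1-knockout DT40 cells stably expressing hTDP1, seeded 400/well; qHTS titration format.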
HT1080 IDH1KD tx = HT-1080 IDH1 knockdown cell toxicity (counter line); HT-1080 IDH1 knockdown viability, ATP luminescence, 48 h; Potency, µM (titrated, usually from 46.1 µM), inactives show top-dose activity, negative = toxicity, actives largely listed as cytotoxic; 360,000 compounds, 2% hits; AID 686971;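 also: potency is read from the fitted curve at half-maximal effect; 0% = DMSO wells and -100% = cell-free medium wells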
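Knockdown cells (IDH1KD HT-1080) received compounds 2 h after plating at 750 cells/well and were kept 48 h at 37 °C in 5% FBS RPMI. A CellTiter-Glo luminescence read gave % activity for curve fitting.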
The depositor's hits bear a star; ? = inconclusive; . = not tested or not shown; [ ] = remark or other dose. Unless noted, calls follow the shape of the dose curve; as a rule, active = well fitted curve in the direction sought with a large enough effect; inconclusive = small, poorly fitted or top-dose-only effect, or another doubt; inactive = no such curve, though single readings can be large; an effect the other way counts as inactive or inconclusive. Unless noted, % is scaled to controls: 0 for no effect and ±100 for the full control effect.

SMILES	IL-1B inflam inh	TDP1 cell noCPT	HT1080-NT tox	DT40 TDP1 CPT	HT1080 IDH1KD tx
CCCCC(=O)N(C)c1c(CC)nc2c(OCCC)cccn12	17	-23%	1%	-29%	0%
CCN(CC)S(=O)(=O)c1ccc(C(=O)NCCSc2c(-c3ccc(OC)cc3)[nH]c3ccccc23)cc1	.	3.7µM*	.	7.3µM*	.
COc1ccc(-c2nnc(SCC(=O)Nc3cccc(C(F)(F)F)c3)nc2-c2ccc(OC)cc2)cc1	.	18µM*	.	?	.
O=C1C=CC(=O)N1c1cccc2cccnc12	-23	?	1%	16µM*	0%
COc1cccc(Nc2ncc3ncc(=O)n(CCC#N)c3n2)c1	.	-11%	.	-6%	.
Cc1ccc(S(=O)(=O)N(CC(=O)Nc2ccc(F)cc2F)Cc2ccc(F)cc2)cc1	.	21µM*	.	18µM*	.
COc1ccc(OCC(=O)Nc2nc3cc4c(cc3s2)OCCO4)cc1	-3	-8%	4%	3%	9%
CCOC(=O)c1c(-c2ccc(C)o2)csc1NC(=O)CSc1ncn[nH]1	0	-7%	-7%	-20%	-26%
COC(=O)c1cc(Cl)cc(Cl)c1OS(=O)(=O)N(C)C	3	-20%	-7%	?	-15%
CN1CCC[C@@H]1CCNC(=O)c1cccc2c1C(=O)c1ccc(N3CCCC3)cc1S2(=O)=O	-7	-17%	0%	?	-1%
CCN(C(=O)COC(=O)CCn1c(C)csc1=O)c1c(N)n(Cc2ccccc2)c(=O)[nH]c1=O	0	-5%	7%	-7%	14%
CSc1nnc(CNC(=O)c2c(-c3ccccc3)noc2C)n1-c1ccc(F)cc1	.	-15%	.	4%	.
CC(=O)c1ccc(N2CCN(c3ccc(C(N)=O)cc3[N+](=O)[O-])CC2)cc1	5	?	-1%	?	0%
Cc1ccc2nc(SCC(=O)NCC3Cc4cccc(-c5nc(C)cnc5C)c4O3)[nH]c2c1 (stereo unspecified)	.	-6%	.	-6%[9.04 µM]	.
CCOc1cc(N2CCOCC2)c(OCC)cc1NC(=O)c1ccc(C)cc1	6	9.2µM*	-6%	?	-10%
COCc1ccc(C(=O)N2CCCC(Nc3ccc4c(c3)OCCO4)C2)o1 (stereo unspecified)	-3	-8%	1%	-2%	9%
O=C(Nc1nc2ccc(S(=O)(=O)N3CCCCC3)cc2s1)C1CCCO1 (stereo unspecified)	-20	?	-1%	?	-21%
O=C(O)Cn1nnc(-c2ccccc2)c1COc1ccccc1	8	-6%	?	-1%	3%
Cc1ccc(NC(=O)CN2C(=O)S/C(=C/c3ccncc3)C2=O)cc1	-5	?	-3%	16µM*	-13%
COCC(=O)Nc1cc(C(=O)N2CC3CCCC2C3)c2c(c1)nc(-c1ccncc1)n2C (stereo unspecified)	.	-7%	.	6%[9.04 µM]	.
CCOC(=O)c1cc(S(=O)(=O)N2CCN(c3cccc(C)c3)C(C)C2)[nH]n1 (stereo unspecified)	.	23µM*	.	16µM*	.
O=C(NCc1cccc(C(F)(F)F)c1)c1cccc2c1C(=O)c1ccc(N3CCC(Cc4ccccc4)CC3)cc1S2(=O)=O	-2	7.3µM*	?	?	11%
CCN(Cc1ccccc1)S(=O)(=O)c1ccc(C(=O)N2CCN(c3nc4ccccc4s3)CC2)cc1	-19	9.2µM*	18%	15µM*	13%
CCOC(=O)c1c(-c2cccs2)csc1NC(=O)CN1CCOCC1	-17	21µM*	-19%	?	-27%
COc1ccc(NC(=O)CSCC(=O)NC2(C)CCS(=O)(=O)C2)cc1 (stereo unspecified)	17	0%	4%	-12%	3%
SMILES	IL-1B inflam inh	TDP1 cell noCPT	HT1080-NT tox	DT40 TDP1 CPT	HT1080 IDH1KD tx
COc1cccc(C(=O)NC(c2ccc(Cl)cc2)c2cc(Cl)c3cccnc3c2O)c1 (stereo unspecified)	.	5.8µM*	.	8.2µM*	.
O=C(N=Nc1c(O)[nH]c2ccccc12)c1ccc(CN2CCOCC2)cc1	-21	?	1%	-27%	3%
c1ccc(Cn2nnc3c(N4CCc5ccccc54)ncnc32)cc1	39	0%	11%	-8%	7%
CNC(=O)c1cc2c(s1)-c1ccccc1CC2	-2	-3%	-17%	13%	2%
O=C(Nc1sc2c(c1C(=O)NCCCO)CCCC2)c1ccccc1	-69*	-25%	-5%	-27%	-13%
Oc1ccc(Nc2nc(-c3cccnc3)cs2)cc1	?	23µM*	-6%	21µM*	-11%
Cc1cccc(NC(=O)c2ccc(N3C(=O)C4C5C=CC(C6CC56)C4C3=O)cc2)c1 (stereo unspecified)	6	?	-11%	?	-3%
O=C(CS(=O)(=O)c1ccccc1)N1CCN(c2ccccc2)CC1	-2	-11%	12%	-3%	3%
CCOC(=O)c1ccc2c(c1)n(CC)c(/C=C/Nc1ccccc1)[n+]2CC	0	12µM*	-5%	18µM*	-11%
CC(=O)N1c2ccc(S(=O)(=O)NCCC(=O)Nc3ncccc3C)cc2CC1C (stereo unspecified)	13	18%	2%	-17%	3%
O=C(c1c(Cl)nc2sccn12)N1CCN(c2cccc(Cl)c2)CC1	4	2.3µM*	?	2.3µM*	3.3µM*
O=C(NCCCN1CCOCC1)c1ccccc1N1C(=O)[C@@H]2Cc3c([nH]c4ccccc34)C(c3ccc(F)cc3)N2C1=O (stereo partly specified)	-6	15µM*	-19%	9.2µM*	-17%
COc1ccccc1CNC(=O)COC(=O)c1cccnc1SCC(=O)NCc1ccccc1OC	15	?	1%	?	-6%
COc1cccc(Cn2c(=O)c(C)nc3cnc(Oc4cccc(Cl)c4)nc32)c1	.	23µM*	.	-33%	.
COc1ccc(S(=O)Cc2ccc(C(=O)N3CCN(C(=O)c4ccco4)CC3)o2)cc1 (stereo unspecified)	3	0%	-2%	-7%	5%
CCCCCNC(=O)CSC1=N/C(=C\c2ccc(Cl)c(Cl)c2)C(=O)N1CC	10	-5%	12%	-13%	5%
CC(=O)c1c(C)oc2ccc(NS(=O)(=O)c3ccc(C(C)C)cc3)cc12	.	5.8µM*	.	5.8µM*	.
